Consider 40 compounds from PubChem BioAssay (NCI).

The panel holds about 83,000 compounds, 20% with a hit somewhere; the sample as a whole holds those more often.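 Single-concentration screen, 48 h exposure, 96-well plates. Endpoint: percent growth. Below 10 = active.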 A number with no mark means an inactive call. Active and inactive are the calls of the source.

In this assay the test system is HOP-62 NSCLC. As to the kind of experiment: NCI-60 one-dose screen, 48 h (100 = growth as untreated, 0 = no growth, -100 = all killed). The settings on record: 10 µM. The procedure: Growth inhibition of the HOP-62 human Non-Small Cell Lung tumor cell line is measured as a screen for anti-cancer activity. Cells are grown in 96 well plates and exposed to the test compound for 48 hours. Compounds are tested at a single concentration, which is 10^-5 M for most compounds. The reported endpoint is percent growth (GI% or GIPRCNT), where numbers from 0 - 100% represent growth inhibition, and numbers from -100% - 0 represent cell death. For example, a value of 40 represents 60% growth inhibition. A value of 0 means no net growth occurred over the course of the experiment. A value of -40 indicates 40% of cells at the beginning of the experiment died by the end of the experiment. A value of -100 means all cells are dead at the end of the experiment.
NCI-60 Human Tumor Cell Lines Screen was performed using the standard one-dose NCI protocol, which is described in more detail at https://dtp.cancer.gov/discovery_development/nci-60/default.htm.
Compounds with GIPRCNT values below 10 were considered active. Activity score was based on GIPRCNT using the following formula: […]
Score is 0 for GIPRCNT values of 100 or above, 50 for GIPRCNT values of 0, and 100 for GIPRCNT values of -100.
In the case of `COc1csc(/C=N/NC(=O)c2[nH]c3ccc(Br)cc3c2-c2ccccc2)c1`, the growth was 24.9%. As for `Brc1ccc(/C=C/c2n(Cc3ccc4ccccc4c3)c3ccccc3[n+]2Cc2ccc3ccccc3c2)cc1`, the figure is -74.3% (active). Take `Cc1ccc(/C=C/C(=O)c2ccc(NC(=O)CSc3nnc(-c4c[nH]c5ccccc45)n3-c3ccccc3)cc2)cc1`: the growth is 95.8%. As for `CC1(C)[C@@H](NCO)CC[C@]2(C)[C@H]3C(=O)C=C4[C@@H]5C[C@](C)(CO)CC[C@]5(C)CC[C@@]4(C)[C@]3(C)CC[C@@H]12`, the figure is 85.2%; as for `Cc1ccc2nc(COc3ccc(C(=O)NNC(=S)NC(=O)c4ccccc4)cc3)[nH]c2c1`, 45.4%. Take `O=C(c1ccc(Cl)cc1)C1[C@H](c2ccccc2Br)[C@@H](c2ccccc2)NC12C(=O)Nc1ccc(Br)cc12` (stereo not given in full): the growth is 31.2%.

For the compound `CCCn1c(=O)c2[nH]c(-c3ccc(OCc4nc5ccc(F)cc5[nH]4)cc3)nc2n(CCC)c1=O`, the growth was -19.4% (active). For the compound `CC(C)CCSc1nc(NC2CC2)c(C#N)c(-c2ccc(C(C)C)cc2)n1`, the growth was 94.9%. As for `Cc1ccc(S(=O)(=O)c2nc(-c3ccccc3)oc2S(=O)(=O)CC(=O)N2CCCC2)cc1`, the figure is 78.3%. As for `Cc1ccc(NC(=O)NCn2c(=O)[nH]c3ccccc3c2=O)cc1`, the figure is 44.8%.

`O=C(Nc1cccc(C(F)(F)F)c1)c1cncc(C#Cc2cnc3ccc(N4CCOCC4)nn23)c1`: the growth is 6.8% (active).

For the compound `CN1C/C(=C\c2ccc(O)cc2O)c2[o+]c3cc(O)ccc3cc2C1`, the growth is 77.8%. Consider `CN1C(=O)N(C)C2SC(N/N=C/c3ccc(F)cc3)=NC21` (stereo not given), for which the growth is 53.5%. As for `CCCn1c(O)c(N=Nc2nc(-c3cc4ccccc4oc3=O)cs2)c2cc(Br)ccc21`, the figure is 94.8%; as for `CCCCSc1nc(Nc2ccc(/C(C)=N/NC(N)=S)cc2)c(C#N)c(-c2ccccc2)n1`, 41.1%; as for `COc1ccc2nc(Cl)c(-c3cc(-c4ccccc4)nc(=S)[nH]3)cc2c1`, 75.7%. For the compound `COc1cccc(-c2ccc(/C=N/NC(=O)c3[nH]c4ccc(Br)cc4c3-c3ccccc3)o2)c1`, the growth is 12.8%. In the case of `Cc1ccc(NCC(=O)Nn2c(COc3ccccc3)nc3ccccc3c2=O)cc1`, the growth is 27.4%. As for `O=C(Nc1ccccc1)Nc1nc2ccccc2s1`, the figure is 77.2%; as for `Cc1cc(C)nc(NS(=O)(=O)c2ccc(N/C(N)=N/c3nccc(-c4cccs4)n3)cc2)n1`, 83%; as for `O=C(Nc1cccc(-c2cn(-c3ccc4oc(=O)ccc4c3)nn2)c1)Nc1cc(C(F)(F)F)cc(C(F)(F)F)c1`, 1.89% (active).

In the case of `O=C(CSc1nnc(-c2c[nH]c3ccccc23)n1-c1ccccc1)c1ccc(Cl)cc1`, the growth was 47.1%. As for `COc1cc2c(cc1OC)/C(=C\c1sc(Nc3ccc(O)cc3)nc1O)C(C(=O)O)=N2`, the figure is 39.2%. As for `O=C(COc1ccc(NC(=O)Nc2ccc(Cl)cc2)cc1)N=Nc1c(O)[nH]c2ccc([N+](=O)[O-])cc12`, the figure is 35.7%; as for `NS(=O)(=O)c1ccc(NC(=O)CSc2ccc(-c3ccc(Cl)cc3)nn2)c(Br)c1`, 2.17% (active). As for `COc1cc(NC(=O)c2cc(-c3ccc(F)cc3F)ccc2O)cc(OC)c1OC`, the figure is 24%; as for `COc1cc(NC(=O)CSc2nnc(-c3ccc4nc(-c5ccc(Cl)cc5)[nH]c4c3)o2)cc(OC)c1OC`, 89.7%; as for `O=C1NC(=NC23CC4CC(CC(C4)C2)C3)N/C1=C\c1ccc2ncsc2c1`, 9.31% (active). Take `O=C(CSc1nnc(-c2c[nH]c3ccccc23)n1-c1ccccc1)Nc1ccc(C(=O)/C=C/c2ccccc2Cl)cc1`: the growth is 91.9%.

Turning to `O/N=C(\CSc1nnc(-c2c[nH]c3ccccc23)n1-c1ccccc1)c1ccc(Cl)cc1`, the growth is -64.1% (active). As for `CC(=O)c1cc(C(=O)N2c3ccccc3Sc3ccccc32)n2ccc(C)cc12`, the figure is 58.6%. Regarding `O=C1Nc2cc(Cl)ccc2/C1=C/c1ccc(OCc2ccc(Br)cc2F)cc1`, the growth was -79.7% (active). For `Cc1ccc2nc(COc3ccc(C(=O)NNC(=S)NCCc4ccccc4)cc3)[nH]c2c1`, the growth is 42.4%. For `O=C(Nc1ccc(I)cc1)Nc1nc2ccc([N+](=O)[O-])cc2s1`, the growth was -90.4% (active). As for `Nc1nc(Nc2ccc(Cl)cc2)n(Cc2cccc(Br)c2)n1`, the figure is -30.4% (active); as for `O=c1[nH]c2ccc(Cl)cc2cc1CSc1ccc(Nc2nccc(-c3ccc4ccccc4c3)n2)cc1`, 85.8%. As for `Cc1ccc(-c2nc3ccc(C(=O)N=Nc4c(O)[nH]c5ccc(Br)cc45)cc3[nH]2)cc1`, the figure is 68.7%; as for `Cc1ccc(-c2nc3ccc(C(=O)N=Nc4c(O)[nH]c5ccc(Cl)cc45)cc3[nH]2)cc1`, -73.7% (active). With `CC(C)(C)c1ccc(NCc2cn(-c3ccc(C(=O)O)cc3)nc2-c2ccc(C#N)cc2)cc1`, the growth was 36.2%. As to `CCOc1ccc2ncc(C#Cc3cncc(C(=O)Nc4ccc(CN5CCN(C)CC5)c(C(F)(F)F)c4)c3)n2n1`, the growth was -46.8% (active).
